HP1b chromo inh: blocks HP1-beta chromodomain binding to methylated histone tails; P83916; AlphaScreen HP1-beta / biotin-H3K9me3 peptide binding; Potency, µM (doses to about 114 µM), most hits filed as inhibitors; hit rate 0.56% among 390,000; further: nearly all actives have a fitted effect of over 70% in size
Target sequence (P83916 whole entry, looked up): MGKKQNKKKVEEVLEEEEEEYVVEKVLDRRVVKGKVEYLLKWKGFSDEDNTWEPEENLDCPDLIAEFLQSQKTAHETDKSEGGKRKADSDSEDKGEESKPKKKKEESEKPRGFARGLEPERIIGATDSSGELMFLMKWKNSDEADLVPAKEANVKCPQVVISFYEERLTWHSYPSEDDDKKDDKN
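Compound inhibition of the preformed complex between 50 nM HP1-beta and 50 nM biotinylated H3K9me3 peptide was read by AlphaScreen. Buffer was PBS pH 7.4 with 0.01% Tween-20. Incubations ran 30 min at room temperature, with 10 ug/mL donor/acceptor beads.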
BAZ2B block: BAZ2B (human) inhibition; Q9UIF8; AlphaScreen BAZ2B-H3K14Ac peptide displacement; Potency, µM (highest dose often 114 µM), usual class: inhibitors; hit rate 4.4% among 360,000; AID 504333; further: nearly all actives have a fitted effect of over 60% in size
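BAZ2B (50 nM) with biotin-H3(5-23)K14Ac peptide (50 nM) in PBS pH 7.4, 0.01% Tween-20, preformed 30 min, then compound 30 min at room temperature; top concentration 110uM. AlphaScreen streptavidin donor/nickel chelate acceptor beads (10 ug/mL final), 20 min dark, signal read.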
G9a block: blocks human histone lysine methyltransferase G9a | Q96KQ7 | G9a H3K9 monomethylation, AlphaScreen, 2 h | Potency, µM (doses to about 102 µM), actives largely listed as inhibitors | hit rate 8.8% among 350,000; further: nearly all actives have a fitted effect of over 75% in size
Target sequence (Q96KQ7 913-1193 limits assumed): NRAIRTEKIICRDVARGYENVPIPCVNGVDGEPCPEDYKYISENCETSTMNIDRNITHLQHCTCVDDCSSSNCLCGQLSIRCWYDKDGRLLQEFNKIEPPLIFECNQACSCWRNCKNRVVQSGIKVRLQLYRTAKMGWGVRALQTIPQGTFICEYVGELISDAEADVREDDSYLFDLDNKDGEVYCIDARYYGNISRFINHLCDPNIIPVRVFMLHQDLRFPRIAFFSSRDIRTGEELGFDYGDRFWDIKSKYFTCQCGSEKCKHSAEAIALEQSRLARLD
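Enzyme 20 nM + cpd, 15 min RT; add b-H3K9 pep 500 nM / SAM 20 uM; 2 h RT; anti-H3K9me1 Ab 0.5 ug/mL + SA donor / anti-rabbit acceptor beads 20 ug/mL each, 10 min; AlphaScreen read.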
JMJD2A Tudor: inhibitors of human JMJD2A Tudor domain; hit rate 4.4% among 390,000; AlphaScreen JMJD2A-Tudor / H3K4me3 peptide binding; O75164; Potency, µM (highest dose often 114 µM), most hits filed as inhibitors; AID 504339; further: nearly all actives have a fitted effect of over 50% in size
Sfp inh: inhibitors of Bacillus subtilis Sfp phosphopantetheinyl transferase | Potency, µM, usual class: inhibitors | Biochemical Sfp PPTase activity, qHTS | Q9F4F7 | hit rate 3.5% among 310,000;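 further: the enzyme is Sfp with the accession as filed and its product quenches rhodamine fluorescence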
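With Hepes-Na pH 7.6 buffer containing 10 mM MgCl2, Sfp (15 nM) modified BHQ-2-YbbR (12.5 uM) using rhodamine-CoA (5 uM). Two reads 30 minutes apart at 525/598 nm yielded each well's rate.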
Of the large screens only hits and unclear results are named; the others gave an inactive call. Compounds with a hit are over-represented: about 12% of the library has one in this group of screens. The call rests on the fitted dose curve; in most records, active means well fitted curve in the direction sought with a large enough effect; inconclusive means small, poorly fitted or top-dose-only effect, or another doubt; inactive means no such curve, though single readings can be large; an effect the other way counts as inactive or inconclusive.

CCC(=O)c1ccc(OCC(=O)OCC(=O)Nc2c(C)n(C)n(-c3ccccc3)c2=O)cc1	none (no result: Sfp inh)
O=C(Nc1sc2c(c1C(=O)O)CCC2)c1ccccc1	BAZ2B block 79.4µM, G9a block inconclusive, JMJD2A Tudor inconclusive
CCc1ccc(-n2c(C)n[nH]c2=S)cc1	JMJD2A Tudor 3.5µM
CCOC(=O)Cn1nc(-c2ccccc2)c2cnc3ccc(OCC)cc3c21	none (no result: BAZ2B block, Sfp inh)
Nc1ccccc1C(=O)NCc1ccccc1	JMJD2A Tudor 35.5µM
NC1=NC2(CCCC2)N=C(Nc2ccccc2)N1	JMJD2A Tudor 35µM
Cc1ccccc1OCC(=O)NN1C(=O)C2C3C=CC(O3)C2C1=O (centres undefined)	G9a block inconclusive, Sfp inh 50.1µM
Cc1ccc(C(=O)NCC(=O)OCC(=O)c2cc(C)n(Cc3ccco3)c2C)cc1	HP1b chromo inh inconclusive, BAZ2B block inconclusive, G9a block 44.7µM, JMJD2A Tudor inconclusive
NC(=O)CSc1nnc(-c2ccco2)n1-c1ccccc1	none
O=C(NNc1nc(-c2ccccc2)cs1)c1cccs1	BAZ2B block inconclusive, Sfp inh inconclusive
O=C(NCCc1ccccn1)C(F)(F)C(F)(F)C(F)(F)C(F)(F)C(F)(F)C(F)F	G9a block inconclusive, JMJD2A Tudor 50µM
COc1ccc(-n2nnc(C(=O)Nc3ccccc3F)c2N)cc1	none (no result: Sfp inh)
CCCN1CCCc2cc(CN)ccc21	HP1b chromo inh inconclusive, BAZ2B block 45µM, G9a block 8.9µM, JMJD2A Tudor 4µM, Sfp inh inconclusive
O=C(c1ccc2c(c1)OCO2)N1CCc2ccccc2C1	none
COc1ccc(C(=O)Nc2ccc(N3CCN(C)CC3)cc2)cc1OC	none (no result: G9a block)
C=CCC1(/C=N/O)CCOC(C)(C)C1 (centres undefined)	none (no result: G9a block)
Cc1cc(=O)[nH]c(N2CCN(c3ccc(Cl)cc3)CC2)n1	none (no result: BAZ2B block, G9a block, Sfp inh)
COc1ccc2cc(-c3csc(-c4cccnc4)n3)ccc2c1	BAZ2B block inconclusive
O=C(NCc1ccccc1)C(c1ccccc1F)N(CC1CCCO1)C(=O)c1ccccn1 (centres undefined)	none
Cc1cc(C)c(NC(=O)CSc2nnc(-c3ccncc3)n2Cc2ccco2)c(Cl)c1	G9a block 50.1µM, Sfp inh 20µM
CCCS(=O)(=O)c1c(S(=O)(=O)CCC)c2c(N)cccn2c1C(=O)OC	BAZ2B block inconclusive, Sfp inh 28.2µM (no result: G9a block)
O=C(Nc1ccc2[nH]c(=O)[nH]c2c1)c1ccc(Cl)c(Cl)c1	none
Cc1cc(C)cc(NC(=O)C2CCCN2S(=O)(=O)c2ccc3nc(-c4ccccc4)[nH]c3c2)c1 (centres undefined)	BAZ2B block 79µM, G9a block inconclusive, JMJD2A Tudor inconclusive (no result: Sfp inh)
COC(=O)c1sccc1NC(=S)Nc1ccc(F)cc1F	G9a block inconclusive
CCCCN(CCCC)C(=O)c1sc2nc(N3CCOCC3)c3c(c2c1N)CCCC3	G9a block 45µM, Sfp inh 11µM
CC(=O)NC(Cc1ccccc1C)C(=O)NC1CCN(c2ncccc2[N+](=O)[O-])CC1 (centres undefined)	none (no result: HP1b chromo inh, JMJD2A Tudor)
COc1ccc(NS(=O)(=O)c2cc(NC(=O)CC3CCCC3)ccc2N2CCOCC2)cc1	G9a block inconclusive, Sfp inh 25µM (no result: BAZ2B block)
CC1Cc2ccccc2N1S(=O)(=O)c1cccc(C(=O)NCc2ccccn2)c1 (centres undefined)	none (no result: Sfp inh)
Cc1ccc(CNC(=O)Cn2cnc3cc([N+](=O)[O-])ccc3c2=O)cc1	none (no result: G9a block)
CSc1c(-c2ccccc2)nc2ccc(Cl)cc2c1C(=O)O	none
N#Cc1ccc(C(=O)OCC(=O)Nc2ccc(N3CCOCC3)cc2)cc1	G9a block 10µM (no result: BAZ2B block)
CC(C)=C1C(=O)C(c2ccccc2)=C2CN3C(=O)N(CCc4ccccc4)C(=O)[C@]3(Cc3ccccc3)[C@H]21	none (no result: HP1b chromo inh, BAZ2B block, G9a block, JMJD2A Tudor)
O=C(CCCSc1nc2ccccc2[nH]1)NC(c1ccccc1)c1ccccc1	none
CCN(CC)S(=O)(=O)c1ccc(NN=C2CCN(C)CC2)c([N+](=O)[O-])c1	HP1b chromo inh inconclusive, G9a block 35µM, JMJD2A Tudor inconclusive (no result: BAZ2B block)
Cc1occc1C(=O)NNC(=O)Nc1ccc(Cl)c(Cl)c1	JMJD2A Tudor 50.1µM
COc1ccc(OC)c(/C=C2\Oc3cc(OCC(=O)N4CCC(C(=O)O)CC4)ccc3C2=O)c1	Sfp inh 15.8µM
COc1cccc(C(=O)Nc2ccccc2NC(=O)c2cccc(OC)c2)c1	none (no result: G9a block)
O=S(=O)(c1ccc2nc(COc3ccccc3)[nH]c2c1)N1CCOCC1	BAZ2B block inconclusive, G9a block 50µM
C#CCOCCOCCOCCNc1nc(N2CCN(C(=O)[C@H](C(C)C)n3cc(CCO)nn3)CC2)nc(N2CCN(C(=O)[C@H](C)n3cc(CCCN=C(N)N)nn3)CC2)n1	none (no result: BAZ2B block, G9a block, Sfp inh)
C1=C(c2ccco2)N2CCN=C2S1	Sfp inh inconclusive
CCOC(=O)CC(NS(=O)(=O)c1ccc2[nH]c3c(c2c1)CCCC3)c1ccccc1Cl (centres undefined)	HP1b chromo inh inconclusive, BAZ2B block 35µM, G9a block 6.3µM, JMJD2A Tudor 35µM (no result: Sfp inh)
Cc1ccnc(NC(=O)Cc2ccc([N+](=O)[O-])cc2)c1	BAZ2B block 50.1µM (no result: G9a block)
Cc1ccc(N2C(=O)CC(N3CCN(S(=O)(=O)c4ccccc4)CC3)C2=O)c(C)c1 (centres undefined)	none
COc1ccc(C(=O)c2no[n+]([O-])c2C(=O)c2ccc(OC)cc2)cc1	G9a block 8.9µM, JMJD2A Tudor inconclusive
Cc1ccc(C(=O)Nc2ccc(S(=O)(=O)Nc3ncccn3)cc2)cc1[N+](=O)[O-]	none
CN(C)CCCn1c(=O)n(CCc2ccccc2)c(=O)c2c3c(sc21)CCCCC3	BAZ2B block inconclusive, JMJD2A Tudor 56µM
COc1ccc(NC(=O)NS(=O)(=O)c2ccc(C)cc2)cn1	BAZ2B block inconclusive
O=S(=O)(c1ccc(N=C2NN=C(c3cc(F)ccc3F)CS2)cc1)N1CCOCC1	none
COc1ccc(CCNC(=O)c2ccc(Cl)nc2)cc1	none
COc1ccc(C(CCN2CCOCC2)c2c(OC)cc(OC)c3ccc(=O)oc23)cc1 (centres undefined)	none (no result: BAZ2B block, G9a block, Sfp inh)
COc1ccccc1C(=O)NNc1ncc(C)s1	G9a block 40µM, Sfp inh 40µM
COCCNC(=O)[C@@H]1CSC2c3ccc(OC)c(OC)c3C(=O)N21 (some centres undefined)	none
COc1cc2c(cc1OC)C1(CCCC1)CNC2c1ccc([N+](=O)[O-])cc1 (centres undefined)	BAZ2B block inconclusive, G9a block 35µM
O=C(Nc1nc(-c2ccccn2)cs1)C1CC(=O)N(c2ccc3c(c2)OCCO3)C1 (centres undefined)	BAZ2B block 40µM, JMJD2A Tudor 35µM
CCC1C(=O)Nc2ccccc2N1C(=O)c1ccc(Cl)nc1 (centres undefined)	JMJD2A Tudor 100µM
Cc1cccc(Nc2nc(N)nc(CN3CCN(c4ccccc4)CC3)n2)c1	HP1b chromo inh inconclusive, G9a block inconclusive, JMJD2A Tudor 56µM
COC(=O)Cn1c(=NC(=O)CSCC(=O)Nc2cc(C)on2)sc2cc(C(=O)OC)ccc21	none
O=C(COC(=O)c1cc(=O)[nH]c2ccccc12)Nc1cccc(S(=O)(=O)N2CCOCC2)c1	G9a block inconclusive
CC(C)c1ccc2oc(-c3ccc(NC(=O)c4ncn[nH]4)cc3)nc2c1	BAZ2B block 35µM, JMJD2A Tudor 40µM
O=C(NCCCC(=O)N1CCCCC1)c1ccc(Cl)cc1	none
N#Cc1cc2c(nc1SCc1cccnc1)CCCC2	G9a block inconclusive, JMJD2A Tudor inconclusive, Sfp inh 45µM
Cn1c(=O)c2ncn(CC(=O)NCCOc3ccc(C(C)(C)C)cc3)c2n(C)c1=O	G9a block 40µM
COc1ccc(/C=c2\s/c(=C\C(=O)C(C)(C)C)[nH]c2=O)cc1O	BAZ2B block inconclusive (no result: G9a block)

Screening results from PubChem.
